The source of these data is PubChem BioAssay (EPA / NIEHS).

Test [1] in a line: ATG_NFI_CIS: Attagene CIS-FACTORIAL HepG2 Assay for human Nuclear Factor I (NFI) (AID 2282989). Particulars: HepG2 cis-regulatory reporter, NFI response element transcription; actives raise or lower the signal. Put shortly: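 Reporter transcripts were measured by RT-PCR with fluorescent primer extension and capillary electrophoresis 24 h post-treatment. HepG2 cells carried transiently transfected cis-regulated reporter constructs reporting endogenous factor activity; gain or loss fitted against DMSO baseline.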

The target in test [2] is Myc proto-oncogene protein (Homo sapiens) (UniProt P01106). In words: ATG_Myc_CIS: Attagene CIS-FACTORIAL HepG2 Assay for human Myelocytomatosis (Myc) Proto-Oncogene Transcription Factor (AID 2282990). Particulars: HepG2, Attagene cis-reporter transcription factor activity; actives raise or lower the signal. The method in brief:
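HepG2 cells transiently transfected with multiple cis-promoter-driven reporter transcription units, so endogenous TF activity is read. After 24 h compound exposure, reporter mRNA was quantified by RT-PCR, 6-FAM labelling, HpaI digestion and capillary electrophoresis; bidirectional fit versus DMSO.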

A short description of test [3]: ATG_NRF2_ARE_CIS: Attagene CIS-FACTORIAL HepG2 Assay for human Nuclear Factor Erythroid 2 Related Factor 2 (NFR2) response to Antioxidant Response Elements (ARE) (AID 2282992). Particulars: HepG2 Attagene ARE/NRF2 reporter, transcription factor activity; actives raise or lower the signal. The method in brief: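 HepG2 cells transiently transfected with multiplexed cis-element reporter constructs, 24 h after chemical dosing; reporter mRNA quantified by RT-PCR, fluorescent primer extension, HpaI digestion and capillary electrophoresis. Bidirectional fit relative to DMSO.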

The target of test [4] is Cellular tumor antigen p53 (Homo sapiens) (UniProt P04637). In words: ATG_p53_CIS: Attagene CIS-FACTORIAL HepG2 Assay for human p53 Transcription Factor (AID 2282994). The following applies: HepG2 p53 cis-element reporter, Attagene mRNA; actives raise or lower the signal. The method in brief: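 HepG2 cells transiently transfected with cis-regulated multiple reporter transcription units, dosed 24 h. Reporter mRNA measured by RT-PCR, 6-FAM primer extension, HpaI digestion and capillary electrophoresis; bidirectional fit relative to DMSO.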

Test [5] concerns the target human Retinoic Acid Receptor beta (RARb), RARB (gene 5915) (UniProt P10826). In words: ATG_RARb_TRANS: Attagene TRANS-FACTORIAL HepG2 Assay for human Retinoic Acid Receptor beta (AID 2283004; active = hit-call score of the fitted dose curve at least 0.9, where 1 is the maximum). The method in brief: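 HepG2 cells transiently transfected with multiplexed GAL4-UAS reporter units expressing chimeric NR–Gal4 fusions; 24 h compound exposure. Reporter mRNA quantified by RT-PCR, 6-FAM labelling, HpaI digestion and capillary electrophoresis; gain-of-signal fitted against DMSO baseline.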

The target of test [6] is Retinoic acid receptor alpha (Homo sapiens) (UniProt P10276). In words: ATG_RARa_TRANS: Attagene TRANS-FACTORIAL HepG2 Assay for human Retinoic Acid Receptor alpha (RARa) (AID 2283005; active = hit-call score of the fitted dose curve at least 0.9, where 1 is the maximum). The method in brief:
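HepG2 cells transiently transfected with multiple reporter units expressing chimeric RARα-GAL4 fusion, with GAL4-UAS-driven reporters. After 24 h compound exposure, reporter mRNA induction quantified by RT-PCR and capillary electrophoresis with fluorescent labeling; gain-of-signal fitted relative to DMSO control.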

For test [7], the target named is Nuclear receptor subfamily 1 group I member 2 (Homo sapiens) (UniProt O75469). The experiment in a line: ATG_PXR_TRANS: Attagene TRANS-FACTORIAL HepG2 Assay for human Pregnane X Receptor (PXR) (AID 2283008; active = hit-call score of the fitted dose curve at least 0.9, where 1 is the maximum). The method in brief:
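HepG2 cells transiently transfected with GAL4-UAS reporter units and PXR-Gal4 chimera, exposed 24 h. Reporter mRNA quantified by RT-PCR, fluorescent labelling, HpaI digestion and capillary electrophoresis; gain of signal vs DMSO.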

In test [8] the target is human Retinoic Acid Receptor gamma (RARg), RARG (gene 5916) (UniProt P13631). The experiment in a line: ATG_RARg_TRANS: Attagene TRANS-FACTORIAL HepG2 Assay for human Retinoic Acid Receptor gamma (RARg) (AID 2283009; active = hit-call score of the fitted dose curve at least 0.9, where 1 is the maximum). Put shortly:
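HepG2 cells transiently transfected with multiplexed reporter units expressing chimeric RARg-GAL4 and GAL4-UAS-driven reporters; 24 h compound exposure. Reporter mRNA quantified by RT-PCR with fluorescent labelling and capillary electrophoresis; gain-of-signal fitted relative to DMSO baseline.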

Test [9] in a line: ATG_Oct_MLP_CIS: Attagene CIS-FACTORIAL HepG2 Assay for human Octamer-Binding Transcription Factor (Oct) (AID 2282993). Particulars: HepG2 Attagene cis-factorial Oct reporter, mRNA; actives raise or lower the signal. The method in brief:
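Readout is reporter transcript level from RT-PCR with fluorescent primer extension and capillary electrophoresis, fitted in both directions against DMSO. Transfected HepG2 reporter units report endogenous factor activity after 24 h dosing.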

Test [10] concerns the target Peroxisome proliferator-activated receptor gamma (Homo sapiens) (UniProt P37231). In words: ATG_PPARg_TRANS: Attagene TRANS-FACTORIAL HepG2 Assay for human Peroxisome Proliferator-activated Receptor-gamma (PPARg) (AID 2283007; active = hit-call score of the fitted dose curve at least 0.9, where 1 is the maximum). The method in brief: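 Twenty-four hours after chemical dosing of transiently transfected HepG2 cells, isolated RNA was converted to cDNA, reporter sequences amplified and 6-FAM-labelled, then HpaI-digested and analysed by capillary electrophoresis. Signal increase against DMSO was fitted.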

A short description of test [11]: BSK_3C_TissueFactor: BioMAP Diversity Plus: 3C Assay for Tissue Factor Biomarker Activity (AID 2282997). The following applies: BioMAP 3C HUVEC, tissue factor biomarker readout; actives raise or lower the signal. The method in brief:
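Primary human umbilical vein endothelial cells in the 3C system were exposed to test chemical for 24 h, then Tissue Factor measured by ELISA. Activity was fitted bidirectionally against DMSO as negative control and baseline.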

Test [12] in a line: BSK_3C_uPAR: BioMAP Diversity Plus: 3C Assay for Urokinase-type plasminogen activator receptor (uPAR) Biomarker Activity (AID 2282998). The following applies: BioMAP 3C HUVEC, uPAR biomarker ELISA; actives raise or lower the signal. The method in brief:
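Cell-surface uPAR on HUVEC (3C system) read by ELISA at 24 h post-treatment, with DMSO as baseline and fitting in both directions. Parallel cultures stained with SRB to flag overt cytotoxicity.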

Test [13] in a line: BSK_3C_VCAM1: BioMAP Diversity Plus: 3C Assay for Vascular cell adhesion molecule 1 (VCAM1) Biomarker Activity (AID 2282999). Particulars: BioMAP 3C HUVEC, VCAM1 ELISA, cytokine-stimulated; actives raise or lower the signal. Put shortly:
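Human umbilical vein endothelial cells were dosed with compound for 24 h, after which cell-surface VCAM-1 was quantified by ELISA. Bidirectional curve fitting used DMSO as negative control and activity baseline.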

The nature of test [14]: BSK_4H_Eotaxin3: BioMAP Diversity Plus: 4H Assay for Eotaxin 3 Biomarker Activity (AID 2283000). The following applies: primary human endothelial cells (HUVEC); actives raise or lower the signal. The method in brief: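 HUVEC, 24 h post-dose, ELISA for Eotaxin-3/CCL26. Gain or loss of signal fitted bidirectionally vs DMSO baseline.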
Test [15] concerns the target human Peroxisome Proliferator-activated Receptor alpha (PPARa), PPARA (gene 5465) (UniProt Q07869). The experiment in a line: ATG_PPARa_TRANS: Attagene TRANS-FACTORIAL HepG2 Assay for human Peroxisome Proliferator-activated Receptor alpha (PPARa) (AID 2283001; active = hit-call score of the fitted dose curve at least 0.9, where 1 is the maximum). Put shortly:
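HepG2 cells transiently transfected with multiplexed GAL4-UAS reporter units and chimeric NR-Gal4 constructs were dosed for 24 h. Reporter mRNA was measured by RT-PCR with fluorescent labelling and capillary electrophoresis; gain of signal fitted against DMSO.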

Test [16] addresses human Peroxisome Proliferator-activated Receptor delta (PPARd), PPARD (gene 5467) (UniProt Q03181). In words: ATG_PPARd_TRANS: Attagene TRANS-FACTORIAL HepG2 Assay for human Peroxisome Proliferator-activated Receptor delta (PPARd) (AID 2283002; active = hit-call score of the fitted dose curve at least 0.9, where 1 is the maximum). Put shortly:
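HepG2 cells transiently transfected with multiplexed GAL4-UAS reporter units and exogenous chimeric NR-Gal4 proteins; 24 h compound exposure. Reporter mRNA measured by RT-PCR, 6-FAM labelling, HpaI digestion and capillary electrophoresis; gain of signal versus DMSO.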

Read-out in test [17]: Intercellular Adhesion Molecule 1 (ICAM1), ICAM1 (gene 3383)
In words: BSK_3C_ICAM1: BioMAP Diversity Plus: 3C Assay for Intercellular Adhesion Molecule 1 (ICAM1) Biomarker Activity (AID 2283003). Particulars: primary human endothelial cells (HUVEC); actives raise or lower the signal. Put shortly: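 Primary human umbilical vein endothelial cells in the BioMAP 3C system were exposed to chemicals for 24 h, then ICAM-1 was quantified by ELISA. Activity was fitted bidirectionally against the DMSO negative control baseline.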

The nature of test [18]: BSK_3C_Proliferation: Cell Proliferation Assessment in the BioMAP Diversity Plus: 3C Assay (AID 2283006).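 Also: potency may reflect either rise or fall in cell number versus DMSO.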 Particulars: primary human endothelial cells (HUVEC). The method in brief: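 Human umbilical vein endothelial cells were grown sub-confluent and exposed to chemical for 48 h, then fixed with 10% TCA and stained with 0.1% sulforhodamine B; absorbance at 560 nm gave relative cell number, fitted bidirectionally against DMSO baseline.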

The target in test [19] is human RAR-related Orphan Receptor beta (RORb), RORB (gene 6096) (UniProt Q92753). The experiment in a line: ATG_RORb_TRANS: Attagene TRANS-FACTORIAL HepG2 Assay for human RAR-related Orphan Receptor beta (RORb) (AID 2283010; active = hit-call score of the fitted dose curve at least 0.9, where 1 is the maximum). Put shortly: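 HepG2 cells were transiently transfected with multiplexed GAL4-UAS reporter units expressing chimeric nuclear receptor–GAL4 proteins, then dosed for 24 h. Reporter mRNA was quantified by RT-PCR with fluorescent labelling and capillary electrophoresis; gain of signal was fitted relative to DMSO.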

Test [20] can be described thus: ATG_NF_kB_CIS: Attagene CIS-FACTORIAL HepG2 Assay for human Nuclear Factor Kappa B (NF-kB) (AID 2282991). Particulars: HepG2 Attagene cis-factorial NF-kB reporter mRNA; actives raise or lower the signal. The method in brief:
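Fluorescence of labelled RT-PCR products separated by capillary electrophoresis gives reporter mRNA levels from transfected HepG2 cells exposed 24 h; values are fitted in both directions relative to DMSO.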

Broadly, the AC50 is the concentration at which the activity in the assay is half-maximal.

The structures appear in SMILES notation. Results filed as inconclusive are left out. Calls of active or inactive are those of the source. The calls were made as follows, unless noted: active = hit-call score of the fitted dose curve at least 0.9, where 1 is the maximum; inactive = score below 0.9.

Chain of Nuclear receptor subfamily 1 group I member 2 (Homo sapiens) (O75469 whole entry, looked up, the tested form may be a part): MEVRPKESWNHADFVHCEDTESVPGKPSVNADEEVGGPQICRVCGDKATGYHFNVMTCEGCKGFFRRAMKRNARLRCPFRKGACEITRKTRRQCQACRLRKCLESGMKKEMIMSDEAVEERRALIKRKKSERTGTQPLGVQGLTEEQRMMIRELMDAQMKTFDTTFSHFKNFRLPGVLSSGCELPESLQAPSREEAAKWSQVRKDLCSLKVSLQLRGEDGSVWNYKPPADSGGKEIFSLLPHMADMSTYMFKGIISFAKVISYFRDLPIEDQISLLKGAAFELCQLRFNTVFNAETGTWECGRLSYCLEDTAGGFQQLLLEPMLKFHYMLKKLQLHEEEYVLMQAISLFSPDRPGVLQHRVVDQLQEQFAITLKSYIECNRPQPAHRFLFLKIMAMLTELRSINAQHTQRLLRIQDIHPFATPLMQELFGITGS
Chain of Myc proto-oncogene protein (Homo sapiens) (P01106 whole entry, looked up): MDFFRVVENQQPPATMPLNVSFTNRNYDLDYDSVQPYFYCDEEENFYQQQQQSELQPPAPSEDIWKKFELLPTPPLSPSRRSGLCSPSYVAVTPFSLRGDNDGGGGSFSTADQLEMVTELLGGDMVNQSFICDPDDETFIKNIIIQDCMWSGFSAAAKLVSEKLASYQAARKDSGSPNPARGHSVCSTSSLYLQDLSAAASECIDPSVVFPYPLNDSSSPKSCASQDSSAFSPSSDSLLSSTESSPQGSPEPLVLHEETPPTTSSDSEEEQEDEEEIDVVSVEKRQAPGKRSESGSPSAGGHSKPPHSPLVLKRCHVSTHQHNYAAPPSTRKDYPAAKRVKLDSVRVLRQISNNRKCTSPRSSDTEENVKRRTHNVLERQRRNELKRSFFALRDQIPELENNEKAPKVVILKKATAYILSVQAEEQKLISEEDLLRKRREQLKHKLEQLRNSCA
Chain of Cellular tumor antigen p53 (Homo sapiens) (P04637 whole entry, looked up): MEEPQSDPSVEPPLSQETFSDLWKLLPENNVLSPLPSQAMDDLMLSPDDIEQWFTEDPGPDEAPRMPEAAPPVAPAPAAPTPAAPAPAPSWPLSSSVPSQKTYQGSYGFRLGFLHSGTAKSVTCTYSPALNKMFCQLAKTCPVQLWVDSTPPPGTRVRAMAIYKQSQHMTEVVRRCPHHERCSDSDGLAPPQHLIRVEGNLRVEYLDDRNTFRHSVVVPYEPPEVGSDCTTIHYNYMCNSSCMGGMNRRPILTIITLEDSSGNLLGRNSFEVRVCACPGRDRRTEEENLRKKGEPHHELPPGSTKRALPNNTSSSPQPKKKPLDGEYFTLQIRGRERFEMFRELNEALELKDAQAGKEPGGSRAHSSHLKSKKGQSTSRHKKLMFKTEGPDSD
Chain of Peroxisome proliferator-activated receptor gamma (Homo sapiens) (P37231 whole entry, looked up): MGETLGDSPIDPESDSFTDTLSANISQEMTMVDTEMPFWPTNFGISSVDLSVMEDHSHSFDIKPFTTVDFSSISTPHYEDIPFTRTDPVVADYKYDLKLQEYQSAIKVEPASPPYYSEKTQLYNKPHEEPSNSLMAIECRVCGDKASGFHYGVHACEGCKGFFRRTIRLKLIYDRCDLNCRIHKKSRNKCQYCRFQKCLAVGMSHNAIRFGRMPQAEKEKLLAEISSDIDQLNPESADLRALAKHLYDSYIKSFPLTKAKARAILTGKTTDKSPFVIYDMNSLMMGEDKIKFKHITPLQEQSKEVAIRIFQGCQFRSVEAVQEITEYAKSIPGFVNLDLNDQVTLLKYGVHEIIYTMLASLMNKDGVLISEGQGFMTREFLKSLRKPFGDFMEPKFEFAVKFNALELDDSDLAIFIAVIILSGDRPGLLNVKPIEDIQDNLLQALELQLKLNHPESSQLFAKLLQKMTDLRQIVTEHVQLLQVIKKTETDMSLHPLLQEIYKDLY
Chain of Retinoic acid receptor alpha (Homo sapiens) (P10276 whole entry, looked up, the tested form may be a part): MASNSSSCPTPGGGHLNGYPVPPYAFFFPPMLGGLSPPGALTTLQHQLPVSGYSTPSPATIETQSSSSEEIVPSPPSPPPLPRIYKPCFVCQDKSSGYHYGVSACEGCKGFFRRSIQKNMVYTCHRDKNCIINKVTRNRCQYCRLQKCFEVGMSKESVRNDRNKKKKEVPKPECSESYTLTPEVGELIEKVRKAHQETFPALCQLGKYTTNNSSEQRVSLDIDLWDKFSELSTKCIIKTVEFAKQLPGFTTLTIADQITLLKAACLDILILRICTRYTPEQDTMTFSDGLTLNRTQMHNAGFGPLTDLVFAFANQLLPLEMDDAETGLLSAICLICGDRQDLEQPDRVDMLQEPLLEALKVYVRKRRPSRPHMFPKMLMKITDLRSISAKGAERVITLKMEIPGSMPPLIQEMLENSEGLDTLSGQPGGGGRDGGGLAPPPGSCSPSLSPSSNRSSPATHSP
Chain of human Retinoic Acid Receptor beta (RARb), RARB (gene 5915) (P10826 whole entry, looked up, the tested form may be a part): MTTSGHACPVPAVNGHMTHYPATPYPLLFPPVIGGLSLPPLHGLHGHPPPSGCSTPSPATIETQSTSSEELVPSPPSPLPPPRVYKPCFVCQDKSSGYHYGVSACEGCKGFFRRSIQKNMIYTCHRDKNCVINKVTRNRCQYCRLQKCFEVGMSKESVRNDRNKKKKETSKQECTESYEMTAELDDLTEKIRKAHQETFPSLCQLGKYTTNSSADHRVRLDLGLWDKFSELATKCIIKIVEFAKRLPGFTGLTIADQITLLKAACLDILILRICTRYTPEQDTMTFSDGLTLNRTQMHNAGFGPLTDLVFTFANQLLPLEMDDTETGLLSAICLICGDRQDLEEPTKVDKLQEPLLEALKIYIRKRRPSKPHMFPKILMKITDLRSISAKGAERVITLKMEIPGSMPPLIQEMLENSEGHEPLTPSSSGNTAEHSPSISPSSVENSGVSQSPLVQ
Chain of human Peroxisome Proliferator-activated Receptor alpha (PPARa), PPARA (gene 5465) (Q07869 whole entry, looked up, the tested form may be a part): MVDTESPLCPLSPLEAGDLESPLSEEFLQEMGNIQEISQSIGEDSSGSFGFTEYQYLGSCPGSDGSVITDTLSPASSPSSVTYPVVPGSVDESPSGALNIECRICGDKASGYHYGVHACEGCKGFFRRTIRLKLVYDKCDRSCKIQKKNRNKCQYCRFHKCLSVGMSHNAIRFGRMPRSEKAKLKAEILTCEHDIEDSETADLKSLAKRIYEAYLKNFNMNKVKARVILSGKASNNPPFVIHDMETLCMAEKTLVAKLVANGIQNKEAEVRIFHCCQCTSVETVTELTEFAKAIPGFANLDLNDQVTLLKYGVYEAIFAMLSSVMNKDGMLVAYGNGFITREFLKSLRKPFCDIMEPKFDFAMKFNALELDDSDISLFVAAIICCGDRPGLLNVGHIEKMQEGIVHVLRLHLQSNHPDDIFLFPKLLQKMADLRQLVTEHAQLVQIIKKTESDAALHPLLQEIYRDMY
Chain of human Retinoic Acid Receptor gamma (RARg), RARG (gene 5916) (P13631 whole entry, looked up, the tested form may be a part): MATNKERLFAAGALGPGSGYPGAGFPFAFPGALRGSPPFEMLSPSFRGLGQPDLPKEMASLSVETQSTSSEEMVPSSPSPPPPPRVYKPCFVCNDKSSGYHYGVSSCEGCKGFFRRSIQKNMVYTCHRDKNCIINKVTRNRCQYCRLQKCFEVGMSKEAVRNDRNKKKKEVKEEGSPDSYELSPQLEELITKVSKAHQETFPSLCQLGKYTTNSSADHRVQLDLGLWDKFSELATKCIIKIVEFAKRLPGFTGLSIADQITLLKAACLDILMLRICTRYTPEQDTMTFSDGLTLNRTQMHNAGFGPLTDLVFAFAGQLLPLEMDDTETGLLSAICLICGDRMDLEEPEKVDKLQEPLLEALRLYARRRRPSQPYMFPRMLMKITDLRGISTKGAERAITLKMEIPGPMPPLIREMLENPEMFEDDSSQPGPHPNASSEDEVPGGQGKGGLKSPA
Chain of human Peroxisome Proliferator-activated Receptor delta (PPARd), PPARD (gene 5467) (Q03181 whole entry, looked up, the tested form may be a part): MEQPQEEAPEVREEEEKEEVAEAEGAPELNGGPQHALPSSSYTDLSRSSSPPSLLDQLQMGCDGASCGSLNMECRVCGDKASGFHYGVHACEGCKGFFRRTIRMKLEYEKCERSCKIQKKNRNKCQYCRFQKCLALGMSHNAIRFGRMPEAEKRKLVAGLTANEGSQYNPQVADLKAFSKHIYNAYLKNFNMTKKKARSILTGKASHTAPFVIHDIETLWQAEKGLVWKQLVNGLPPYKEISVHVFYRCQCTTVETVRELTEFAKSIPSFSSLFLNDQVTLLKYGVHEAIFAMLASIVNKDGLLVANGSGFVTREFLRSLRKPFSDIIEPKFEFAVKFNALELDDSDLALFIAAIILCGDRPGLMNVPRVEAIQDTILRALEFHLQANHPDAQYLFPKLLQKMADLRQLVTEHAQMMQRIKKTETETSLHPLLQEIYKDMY
Chain of human RAR-related Orphan Receptor beta (RORb), RORB (gene 6096) (Q92753 whole entry, looked up, the tested form may be a part): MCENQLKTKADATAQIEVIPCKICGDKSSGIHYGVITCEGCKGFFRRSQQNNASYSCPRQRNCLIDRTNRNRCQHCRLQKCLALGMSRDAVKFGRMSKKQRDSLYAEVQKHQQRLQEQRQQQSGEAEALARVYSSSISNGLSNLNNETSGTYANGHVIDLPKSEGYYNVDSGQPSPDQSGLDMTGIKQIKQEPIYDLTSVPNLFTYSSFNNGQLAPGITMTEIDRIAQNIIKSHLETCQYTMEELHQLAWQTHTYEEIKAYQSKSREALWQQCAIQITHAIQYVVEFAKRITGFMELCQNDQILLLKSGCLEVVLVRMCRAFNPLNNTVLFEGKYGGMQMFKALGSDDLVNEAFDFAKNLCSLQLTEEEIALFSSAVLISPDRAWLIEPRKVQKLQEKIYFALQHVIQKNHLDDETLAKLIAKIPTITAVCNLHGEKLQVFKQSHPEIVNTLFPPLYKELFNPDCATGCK

Turning to `CCCCCCOC(=O)CCC`, the call in [1], in [2], in test [3], in [4], in test [5] and in test [6] was inactive. The molecule was called inactive in test [8]. Besides, the AC50 in test [7] was 15.1 µM (active).

Take `CCCCC1(COC(=O)CCC(=O)O)C(=O)N(c2ccccc2)N(c2ccccc2)C1=O`: the molecule was called inactive in test [1], in test [2], in test [3], in test [9], in [4] and in [10]. Moreover, in [7], the AC50 is 28 µM (active).

With `c1ccc(CCc2ccccc2)cc1`, the molecule was classed as inactive in test [1], in [2], in [4], in test [15], in test [16] and in test [10]. The AC50 was 149 µM (active) in test [3]; 14.5 µM (active) in [11]; 36.7 µM (active) in test [12]; 29.8 µM (active) in test [13]; 30.7 µM (active) in test [14]; 30.9 µM (active) in test [17]. Also, the half-maximal activity concentration (AC50) in test [18] was 22.7 µM (active); in [7] it was 31.6 µM (active).

For `CCC(=O)OCCOc1ccccc1`, the call in test [1], in [2], in [3], in test [9], in test [15] and in [19] was inactive.

On to `CCCCCC(C)=O`, for which the outcome in test [1], in test [2], in [3], in [9], in [4] and in test [10] was inactive. Also, the outcome in test [7] was inactive.

Regarding `O=P(O)(O)O`, the molecule was called inactive in test [2], in test [20], in test [3] and in [9].

Turning to `CCCC[P+](CCCC)(CCCC)CCCC`, the result in test [1], in [2], in test [3], in test [9], in [4] and in test [7] was inactive.

As for `CCCCC(CC)(CO)CO`, the molecule was classed as inactive in test [1], in [2], in test [3], in test [9], in test [4] and in [10]. Also, the molecule was called inactive in [7].

`C=CC(=O)OCCCC`: the call in test [1], in test [2], in test [3], in [4], in test [5] and in [6] was inactive. Moreover, the molecule was called inactive in [7] and in [8].
